Test results as given in PubChem BioAssay (NCATS).
Where “and” joins values, the source holds several entries; their conditions need not be identical. Equal values may be shown once. Inconclusive results are not listed. Calls of active or inactive are those of the source. Unless noted, calls follow the shape of the dose curve; as a rule, active = well fitted curve in either direction with a large enough effect (not every such curve was filed as active); inconclusive = small, poorly fitted or top-dose-only effect, or another doubt; inactive = flat fitted curve, though single readings scatter.

Key:
[1] = AP1 Signaling Pathway (AID 357); details: ME-180 AP-1-bla reporter, EGF-induced, beta-lactamase ratio, 5 h;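 also: ME-180 reporter cells stimulated with EGF at its EC50 level; % is scaled to controls: 0 for no effect and ±100 for the full control effect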
Outline: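 First, ME-180 AP-1-bla cells were cultured overnight at 37 °C in low-serum Opti-MEM. Next, titrated compounds with EC50 EGF were incubated 5 hours. Finally, CCF4 was added for 2.5 hours and the 460/530 nm ratio recorded.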

[2] = target: Cytochrome P450 1A2 (Homo sapiens) (UniProt P05177); assay: p450-cyp1a2 (AID 410; calls by dose curve; also: potency is read from the fitted curve at half-maximal effect;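 as to activity change, negative = inhibition: -100% = full effect of reference inhibitor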); details: recombinant CYP1A2, luciferin-ME demethylation, luminescence; series mostly up to 57 µM
Outline: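 20nM CYP1A2 with 100uM Luciferin-ME (at Km) in 100mM KPO4; compound preincubated 10 min, NADPH regeneration added, 60 min at room temperature. Luciferin quantified by luminescence after detection reagent; normalized to 57 uM furafylline.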

[3] = Cell Viability - BJ (AID 421; calls by dose curve;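 also: potency is read from the fitted curve at half-maximal effect; cells exposed to compound for 40 hours at 37 °C before readout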); details: BJ fibroblast viability, qHTS
Outline: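 Luminescent ATP signal (CellTiter-Glo, 20 min at room temperature) served as the read-out of viable BJ cells after 40 hours of compound treatment. Responses were scaled between DMSO and 100 uM tamoxifen, and AC50 values were obtained by Hill modeling.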

[4] = Cell Viability - Jurkat (AID 426;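 active = dose-dependent loss of cell ATP signal giving a full or clear fitted curve, ranked by lower potency value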; also: potency is read from the fitted curve at half-maximal effect); details: qHTS
Outline: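 Jurkat (Clone E6-1) cells, 5000/well in complete medium, exposed to compounds for 40 hr at 37C; intracellular ATP measured by CellTiter-Glo luminescence after 20 min at room temperature. AC50 from Hill fits.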

[5] = Cell Viability - Hek293 (AID 427;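 active = compounds whose dose-response curve shows a full or clear partial loss of cell viability, called from curve shape rather than a numeric limit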;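 also: potency is read from the fitted curve at half-maximal effect; cells exposed to compound for 40 hours at 37 °C before reading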); details: qHTS
Outline: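 Luminescent ATP read-out (CellTiter-Glo, 20 min RT) after 40 hr compound exposure at 37 °C in complete medium. Signal normalized to DMSO (basal) and 100 uM tamoxifen (100% inhibition); concentration-response fitted with the standard Hill equation to give AC50.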

[6] = Cell Viability - HepG2 (AID 433; calls by dose curve;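 also: potency is read from the fitted curve at half-maximal effect; potency for ATP loss meaning cytotoxicity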); details: qHTS
Outline: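 HepG2 cells, 1500 per well, treated 40 hr at 37 °C in complete medium; viability from intracellular ATP by CellTiter-Glo luminescence. Normalized to DMSO and 100 uM tamoxifen; AC50 from Hill fit of qHTS concentration-response.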

[7] = Cell Viability - MRC5 (AID 434; calls by dose curve;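 also: potency is read from the fitted curve at half-maximal effect; potency reflects cytotoxicity seen as loss of intracellular ATP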); details: MRC5 lung fibroblast viability, qHTS
Outline: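 qHTS cytotoxicity in human lung fibroblast MRC5 cells; 40 hr treatment, 37 °C; cellular ATP by luciferase luminescence; DMSO = 0%, 100 uM tamoxifen = 100% inhibition; Hill-fit AC50.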

[8] = Cell Viability - SK-N-SH (AID 435; calls by dose curve;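 also: potency is read from the fitted curve at half-maximal effect; compound exposure lasted 40 h at 37 °C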); details: SK-N-SH neuroblastoma cell viability qHTS
Outline: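 SK-N-SH neuroblastoma cells (1500/well) treated 40 h at 37 °C in complete medium; viability read as cellular ATP by CellTiter-Glo luminescence. Normalized to DMSO and 100 uM tamoxifen; AC50 from Hill fits of qHTS concentration-response.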

[9] = NFAT Signaling Pathway (AID 444); details: Jurkat NFAT-bla M1, carbachol, beta-lactamase ratio, 5 h;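 also: carbachol stimulus at about its EC50 of 1 µM final; % is scaled to controls: 0 for no effect and ±100 for the full control effect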
Outline: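 Read-out: CCF4 FRET ratio (460 nm/530 nm) after 1 h RT dye loading, used for %activity and AC50 from titration series. Cells: Jurkat NFAT-β-lactamase/M1 line, treated with compound plus 1 uM carbachol for 5 h, 37 °C.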

[10] = Stat Signaling Pathway (AID 446); details: ME-180 SIE beta-lactamase reporter, IL-6 stimulated, 5 h; series mostly up to 17.2 µM;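 also: ME-180 cervical cancer cells given 40 pM IL-6 alongside compound; SIE-controlled beta-lactamase reporter measured as 460/530 nm FRET emission ratio; % is scaled to controls: 0 for no effect and ±100 for the full control effect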
Outline: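 ME-180 SIE-bla cells; overnight plating; cpd + IL-6 40 pM, 5 h, 37 C; LiveBLAzer 2.5 h RT; 460/530 nm emission ratio. Normalized to 300 pM IL-6 and 125 nM JAK inhibitor controls.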

[11] = target: Glucocorticoid receptor (Homo sapiens) (UniProt P04150); assay: GR-GFP Redistribution (AID 450;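 active = compounds whose dose series gives a full or clear partial fitted curve of increased nuclear translocation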; also: potency is read from the fitted curve at half-maximal effect); details: U2OS GR-GFP nuclear translocation, laser cytometry, 2 h
[12] = target: Glucocorticoid receptor (Homo sapiens) (UniProt P04150); assay: GR-EFC Redistribution (AID 451; calls by dose curve; also: potency is read from the fitted curve at half-maximal effect); details: CHO-K1 GR-EFC translocation, beta-gal luminescence, 2 h
Outline: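 Translocation of GR-ED fusion to nuclear EA restores b-gal, read by luminescence after 1 h room-temperature detection. Engineered CHO-K1 biosensor cells, 1,000/well, exposed 2 h at 37 C to titrations up to 46 uM final.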

[13] = Cell Viability - N2a (AID 540; active = well fitted curve in the direction sought with a large enough effect; an effect the other way counts as inactive or inconclusive;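 also: plate controls were DMSO alone for no effect and tamoxifen control for full effect; nearly all actives have a fitted effect of over 45% in size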); details: N2a mouse neuroblastoma cell viability; series mostly up to 92.2 µM
Outline: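 Mouse neuroblastoma N2a cells, 1500/well, exposed to compounds 40 h at 37 °C in complete medium. Viability measured as cellular ATP by CellTiter-Glo luminescence; AC50 from Hill fits of concentration-response.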

[14] = Cell Viability - NIH 3T3 (AID 541; active = well fitted curve in the direction sought with a large enough effect; an effect the other way counts as inactive or inconclusive;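 also: plate controls were DMSO alone for no effect and tamoxifen positive control for full effect; nearly all actives have a fitted effect of over 25% in size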); details: NIH 3T3 cell viability, qHTS; series mostly up to 92.2 µM
Outline: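 Mouse NIH 3T3 fibroblasts, 1000 cells/well, rested 5 hr at 37 °C, then exposed to compound for 40 hr at 37 °C in complete medium. Viability read as intracellular ATP by CellTiter-Glo luminescence; AC50 from Hill-equation fits of concentration-response data.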

[15] = Cell Viability - HUV-EC-C (AID 542; active = well fitted curve in the direction sought with a large enough effect; an effect the other way counts as inactive or inconclusive; also: % is scaled to controls: 0 for no effect and ±100 for the full control effect; nearly all actives have a fitted effect of over 35% in size); details: HUV-EC-C endothelial cell viability, qHTS; series mostly up to 92.2 µM
Outline: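 HUV-EC-C human vascular endothelial cells, 1000/well, exposed to compound for 40 hr at 37 °C in complete medium. Intracellular ATP was read by CellTiter-Glo luminescence. AC50 came from Hill-equation fits of concentration-response data.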

[16] = Cell Viability - H-4-II-E (AID 543; active = well fitted curve in the direction sought with a large enough effect; an effect the other way counts as inactive or inconclusive; also: % is scaled to controls: 0 for no effect and ±100 for the full control effect; nearly all actives have a fitted effect of over 35% in size); details: H-4-II-E rat hepatoma viability; series mostly up to 92.2 µM
Outline: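 Rat hepatoma H-4-II-E cells, 1500 per well, treated 40 h at 37 °C in complete medium. Cellular ATP read by CellTiter-Glo luminescence; AC50 from Hill fits of concentration-response.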

[17] = Cell Viability - SH-SY5Y (AID 544; active = well fitted curve in the direction sought with a large enough effect; an effect the other way counts as inactive or inconclusive;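 also: 0% = DMSO alone and -100% = 100 µM tamoxifen; nearly all actives have a fitted effect of over 55% in size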); details: SH-SY5Y neuroblastoma cell viability; series mostly up to 92.2 µM
Outline: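 SH-SY5Y human neuroblastoma cells (1500/well) incubated 5 h, then compound-treated 40 h at 37 °C in complete medium. Viability read as intracellular ATP by CellTiter-Glo luminescence after 20 min; AC50 from Hill-equation fits of qHTS concentration-response.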

[18] = Cell Viability - Renal Proximal Tubule (AID 545; active = well fitted curve in the direction sought with a large enough effect; an effect the other way counts as inactive or inconclusive;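 also: 0% = DMSO only and -100% = 100 µM tamoxifen; nearly all actives have a fitted effect of over 40% in size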); details: renal proximal tubule cells viability, primary cells of rat origin; series mostly up to 91.7 µM
Outline: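 Rat renal proximal tubule primary cells, 1000/well, exposed to compounds for 40 hr at 37 °C in complete medium; cellular ATP read by CellTiter-Glo luminescence. AC50 from concentration-response fitted with standard Hill equation.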

[19] = Cell Viability - Mesenchymal (AID 546; active = well fitted curve in the direction sought with a large enough effect; an effect the other way counts as inactive or inconclusive;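 also: cells exposed to compound for 40 hours before reading; 0% = DMSO only and -100% = 100 µM tamoxifen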); details: mesenchymal cells viability, qHTS; series mostly up to 91.7 µM
Outline: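 AC50 values reflect the drop in intracellular ATP in a human kidney mesenchymal line derived from normal glomeruli. Treatment lasts 40 hr at 37 °C in complete medium, and the signal comes from CellTiter-Glo luminescence.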

Chain of Cytochrome P450 1A2 (Homo sapiens) (P05177 whole entry, looked up): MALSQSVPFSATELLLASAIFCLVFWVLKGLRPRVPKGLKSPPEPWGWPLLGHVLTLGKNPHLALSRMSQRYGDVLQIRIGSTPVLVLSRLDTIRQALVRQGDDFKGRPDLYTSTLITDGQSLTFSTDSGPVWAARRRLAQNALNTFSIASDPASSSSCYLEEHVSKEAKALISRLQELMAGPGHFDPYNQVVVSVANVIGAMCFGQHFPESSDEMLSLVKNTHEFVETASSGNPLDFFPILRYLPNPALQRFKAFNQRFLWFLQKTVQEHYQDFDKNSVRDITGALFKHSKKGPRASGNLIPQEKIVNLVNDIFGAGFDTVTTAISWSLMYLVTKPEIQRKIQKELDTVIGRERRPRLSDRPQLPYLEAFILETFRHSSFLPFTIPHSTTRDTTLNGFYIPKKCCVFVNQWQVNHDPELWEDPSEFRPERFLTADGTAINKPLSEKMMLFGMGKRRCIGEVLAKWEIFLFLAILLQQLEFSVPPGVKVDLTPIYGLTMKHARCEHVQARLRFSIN
Chain of Glucocorticoid receptor (Homo sapiens) (P04150 whole entry, looked up, the tested form may be a part): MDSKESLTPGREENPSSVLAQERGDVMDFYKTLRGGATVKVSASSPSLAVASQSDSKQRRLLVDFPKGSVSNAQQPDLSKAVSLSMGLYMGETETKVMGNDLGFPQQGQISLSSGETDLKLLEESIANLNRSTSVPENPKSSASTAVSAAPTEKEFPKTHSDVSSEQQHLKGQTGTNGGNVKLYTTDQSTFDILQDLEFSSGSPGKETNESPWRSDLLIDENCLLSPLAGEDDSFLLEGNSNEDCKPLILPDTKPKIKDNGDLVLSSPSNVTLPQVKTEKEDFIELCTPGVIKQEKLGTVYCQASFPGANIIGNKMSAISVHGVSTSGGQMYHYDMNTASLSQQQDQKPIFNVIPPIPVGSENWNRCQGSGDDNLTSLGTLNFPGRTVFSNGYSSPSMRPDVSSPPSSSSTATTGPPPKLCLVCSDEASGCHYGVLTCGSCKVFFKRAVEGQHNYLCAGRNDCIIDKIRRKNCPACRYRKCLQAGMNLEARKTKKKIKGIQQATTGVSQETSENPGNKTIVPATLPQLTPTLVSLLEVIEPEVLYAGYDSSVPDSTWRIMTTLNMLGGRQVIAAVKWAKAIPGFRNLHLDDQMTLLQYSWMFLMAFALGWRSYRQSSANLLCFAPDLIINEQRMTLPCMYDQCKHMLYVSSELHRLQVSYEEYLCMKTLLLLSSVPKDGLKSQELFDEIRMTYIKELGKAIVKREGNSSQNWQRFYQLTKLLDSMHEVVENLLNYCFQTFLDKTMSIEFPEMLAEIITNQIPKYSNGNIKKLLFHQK

O=c1[nH]cnc2[nH]ncc12
inactive: activity change, negative = inhibition ([1]; at 38 µM (top of the series)) 2.34% | Potency [2] | Potency [3] > 92 µM | Potency [4] > 92 µM | Potency [5] > 92 µM | Potency [6] > 92 µM | Potency [7] > 92 µM | Potency [8] > 92 µM | activity change, negative = inhibition ([9]; at 38 µM (top of the series)) 5.26% | outcome [10] | Potency [11] > 46 µM | Potency [12] > 46 µM | outcome [13] | Potency [14] | outcome [15] | Potency [16] | outcome [17] | outcome [18] | outcome [19]

NC(N)=NC(=O)c1nc(Cl)c(N)nc1N
active: Potency [2] 12.6 µM and 6.31 µM
inactive: activity change, negative = inhibition ([1]; at 17.2 µM (top of the series)) 2.66% and -5.39% | activity change, negative = inhibition ([1]; at 38 µM (top of the series)) -2.62% | Potency [3] > 92 µM | Potency [4] > 92 µM | Potency [5] > 92 µM | Potency [6] > 92 µM | Potency [7] > 92 µM | Potency [8] > 92 µM | activity change, negative = inhibition ([9]; at 17.2 µM (top of the series)) 8.59% and -17.4% | activity change, negative = inhibition ([9]; at 38 µM (top of the series)) -2.5% | outcome [10] | Potency [11] > 46 µM and > 20.6 µM | Potency [12] > 46 µM and > 20.6 µM | outcome [13] | Potency [14] | outcome [15] | outcome [18] | outcome [19]

Cc1cnc(NC(=O)C2=C(O)c3ccccc3S(=O)(=O)N2C)s1
inactive: activity change, negative = inhibition ([1]; at 17.2 µM (top of the series)) -12.9% | activity change, negative = inhibition ([1]; at 38 µM (top of the series)) 1.25% | activity change, negative = inhibition ([9]; at 17.2 µM (top of the series)) -9.71% | activity change, negative = inhibition ([9]; at 38 µM (top of the series)) 11.3% | outcome [10] | Potency [11] > 46 µM and > 20.6 µM | Potency [12] > 46 µM

O=C1CCc2cc(OCCCCc3nnnn3C3CCCCC3)ccc2N1
inactive: activity change, negative = inhibition ([1]; at 17.2 µM (top of the series)) -11% | activity change, negative = inhibition ([1]; at 38 µM (top of the series)) -14.1% | Potency [2] | activity change, negative = inhibition ([9]; at 17.2 µM (top of the series)) -6.28% | activity change, negative = inhibition ([9]; at 38 µM (top of the series)) -9.05% | outcome [10] | Potency [11] > 46 µM and > 20.6 µM | Potency [12] > 46 µM
